Most compounds without a hit are left out; they make up all but 11% or so of the library.
NPR1 antag: Natriuretic polypeptide receptor (hNpr1) antagonism - Primary qHTS. Atrial natriuretic peptide receptor 1 (Homo sapiens), P16066. Potency, µM (top dose mostly 46.3 µM), for the others: at the highest dose activity change, negative = inhibition, hits mostly inhibitors. HEK293 hNpr1 GloSensor cGMP, ANP-stimulated luminescence. hit rate 1.6% among 76,000. AID 1347048, 2019; further: on the % scale 0 is the no-effect control and ±100 the full control effect; nearly all actives have a fitted effect of over 60% in size
Target sequence (P16066 whole entry, looked up): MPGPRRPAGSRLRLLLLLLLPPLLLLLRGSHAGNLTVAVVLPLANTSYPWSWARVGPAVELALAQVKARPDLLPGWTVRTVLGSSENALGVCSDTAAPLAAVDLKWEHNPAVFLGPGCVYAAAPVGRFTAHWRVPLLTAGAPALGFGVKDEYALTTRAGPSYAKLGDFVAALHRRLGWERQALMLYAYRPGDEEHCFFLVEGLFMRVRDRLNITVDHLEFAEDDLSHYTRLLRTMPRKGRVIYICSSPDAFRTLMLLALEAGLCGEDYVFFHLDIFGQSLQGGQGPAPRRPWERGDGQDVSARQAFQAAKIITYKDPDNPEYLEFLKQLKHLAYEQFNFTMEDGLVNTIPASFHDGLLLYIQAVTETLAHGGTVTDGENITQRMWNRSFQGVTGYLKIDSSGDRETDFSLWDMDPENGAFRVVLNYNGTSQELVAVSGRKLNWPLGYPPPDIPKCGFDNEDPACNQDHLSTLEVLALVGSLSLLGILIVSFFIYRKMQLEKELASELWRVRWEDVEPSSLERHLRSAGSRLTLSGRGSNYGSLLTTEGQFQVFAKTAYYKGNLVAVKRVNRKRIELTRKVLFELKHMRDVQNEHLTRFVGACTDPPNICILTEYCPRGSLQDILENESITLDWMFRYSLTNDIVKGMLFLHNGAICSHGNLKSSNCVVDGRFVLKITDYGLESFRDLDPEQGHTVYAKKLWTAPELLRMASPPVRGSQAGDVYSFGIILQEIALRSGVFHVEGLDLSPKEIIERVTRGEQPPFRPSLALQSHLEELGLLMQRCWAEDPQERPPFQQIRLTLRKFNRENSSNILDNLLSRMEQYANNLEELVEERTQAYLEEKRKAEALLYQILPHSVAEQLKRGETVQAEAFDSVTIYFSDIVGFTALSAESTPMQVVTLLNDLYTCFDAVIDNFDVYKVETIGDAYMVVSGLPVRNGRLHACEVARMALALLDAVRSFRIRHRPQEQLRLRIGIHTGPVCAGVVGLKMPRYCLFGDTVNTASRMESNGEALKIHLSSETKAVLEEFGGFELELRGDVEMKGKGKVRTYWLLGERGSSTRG
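HEK293 cells stably expressing human Npr1 and cGMP GloSensor pGS-40F, loaded 2 h with 2% GloSensor reagent, given compound 30 min at room temperature. Luminescence read before and 20 min after 0.1 nM hNppA.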
FLuc inh: Firefly luciferase inhibition profiling of diverse chemical library using quantitative high-throughput screening | Luciferin 4-monooxygenase (Photinus pyralis), P08659 | hit rate 2.5% among 76,000 | purified P. pyralis luciferase, luminescence, biochemical | Potency, µM (series often up to 115 µM), usual class: inhibitors; active means well fitted curve in the direction sought with a large enough effect; inconclusive means small, poorly fitted or top-dose-only effect, or another doubt; inactive means no such curve, though single readings can be large; an effect the other way counts as inactive or inconclusive; further: on the % scale 0 is the no-effect control and ±100 the full control effect; nearly all actives have a fitted effect of over 65% in size
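Luminescence read by CCD imager after adding enzyme (10nM final) to wells holding compound, titrated in qHTS. Substrates 10uM each D-luciferin and ATP; buffer 50mM Tris acetate pH 7.5, 10mM Mg acetate, Tween-20, BSA.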
NIH3T3 tox: Cytotoxic Profiling in NIH 3T3 Cell Line of Diverse Libraries Using Quantitative High-Throughput Screening; NIH 3T3 viability, CellTiter-Glo ATP luminescence, 48-72 h; Potency, µM (highest dose often 96.7 µM), for the others: at the highest dose activity change, negative = cytotoxicity, usual class: inhibitors; hit rate 4.3% among 94,000; active means well fitted curve in the direction sought with a large enough effect; inconclusive means small, poorly fitted or top-dose-only effect, or another doubt; inactive means no such curve, though single readings can be large; an effect the other way counts as inactive or inconclusive; further: on the % scale 0 is the no-effect control and ±100 the full control effect; nearly all actives have a fitted effect of over 55% in size
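ATP-dependent luminescence (CellTiter-Glo) served as the viability signal for NIH 3T3 cells treated with compound for 48 or 72 hr at 37 °C.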
HEK293 tox: Cytotoxic Profiling in HEK 293 Cell Line of Diverse Libraries Using Quantitative High-Throughput Screening; HEK 293 viability, ATP luminescence (CellTiter-Glo), 48-72 h; Potency, µM (series often up to 115 µM), inactives show at the top dose activity change, negative = cytotoxicity, hits mostly inhibitors; hit rate 6.6% among 94,000; AID 1345083, 2018; active means well fitted curve in the direction sought with a large enough effect; inconclusive means small, poorly fitted or top-dose-only effect, or another doubt; inactive means no such curve, though single readings can be large; an effect the other way counts as inactive or inconclusive; further: on the % scale 0 is the no-effect control and ±100 the full control effect; nearly all actives have a fitted effect of over 60% in size
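Viability of HEK 293 cells, plated at 250 cells/well, was judged by cellular ATP after compound treatment for 48 or 72 hr. Luminescence was imaged 10 min after CellTiter-Glo addition at room temperature.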
Npr1 antag conf: Natriuretic polypeptide receptor (hNpr1) antagonism - Confirmation | Potency, µM (series often up to 57.6 µM), without a hit: top-dose activity change, negative = inhibition, usual class: inhibitors | hit rate 76% among 1,400 | AID 1347044, 2019 | HEK293 hNpr1 cGMP GloSensor luminescence, ANP-stimulated | shares compounds with NPR1 antag; further: nearly all actives have a fitted effect of over 70% in size
NPR2 antag: Natriuretic polypeptide receptor (hNpr2) antagonism - Subtype selectivity assay. hit rate 67% among 1,400. AID 1347046, 2019. Potency, µM (highest dose often 57.6 µM), without a hit: top-dose activity change, negative = inhibition, usual class: inhibitors. HEK293 hNpr2 GloSensor cGMP luminescence, CNP-stimulated. shares compounds with NPR1 antag; further: nearly all actives have a fitted effect of over 70% in size
FLuc inh counter: Natriuretic polypeptide receptor (hNpr1) antagonism - Confirmation firefly luciferase (FLuc) inhibition counterscreen; Potency, µM (series often up to 57.6 µM), without a hit: at the highest dose activity change, negative = inhibition, usual class: inhibitors; AID 1347047, 2019; hit rate 0.7% among 1,400; shares compounds with NPR1 antag; purified FLuc enzyme, luminescence, Km substrate; active means well fitted curve in the direction sought with a large enough effect; inconclusive means small, poorly fitted or top-dose-only effect, or another doubt; inactive means no such curve, though single readings can be large; an effect the other way counts as inactive or inconclusive; further: 0% is about no effect
GloSensor cGMP: Natriuretic polypeptide receptor (hNpr1) antagonism - Counterscreen GloSensor control cell line; shares compounds with NPR1 antag; HEK293 GloSensor cGMP, SNP-stimulated, luminescence; Potency, µM (titrated, usually from 57.6 µM), for inactives: at the top dose activity change, negative = inhibition, hits mostly inhibitors; hit rate 69% among 1,400; further: on the % scale 0 is the no-effect control and ±100 the full control effect; nearly all actives have a fitted effect of over 70% in size
* marks the source's active call; other numbers are inactive results; i = inactive; ? = inconclusive; nt = no result given; [ ] = remark or other dose. Unless noted, the call rests on the fitted dose curve. Potency means the concentration at half of the fitted maximal effect.

SMILES	NPR1 antag	FLuc inh	NIH3T3 tox	HEK293 tox	Npr1 antag conf	NPR2 antag	FLuc inh counter	GloSensor cGMP
O=C(Nc1ccccc1)N1CC(Oc2ccc(-c3noc(-c4ccncc4)n3)cc2)C1	11µM*	i	-25%	?	6.1µM*	8.6µM*	-1%	6.1µM*
Cc1ccc(-n2nc3n(c2=O)CCN(C(=O)c2ccccc2Cl)C3)cc1	-3%	i	?	?	nt	nt	nt	nt
O=C(c1ccccn1)N1CCN(Cc2ccccc2-c2ccccc2F)CC1	nt	nt	-27%	-28%	nt	nt	nt	nt
Cc1nn2c(c1-c1ccccc1Oc1ccccc1)N(Cc1ccc(C(=O)O)cc1)CCC2	2.8µM*	i	25µM*	45µM*	?	?	1%[86.2 µM]	?
O=C(CCc1ccccc1)N1CCC(c2nc(C3CCOCC3)no2)C1 (centres undefined)	-18%	i	-10%	-11%	-17%	-2%	-2%	-12%
Cc1cc(=O)n(CC(=O)Nc2ccccc2C)c(N2CCc3ccccc3C2)n1	?	i	?	?	?	-22%	2%	-27%
O=C1CCN(C(=O)[C@@H]2CCCN2Cc2cccc(F)c2)CCCCCCN1	3%	i	-9%	1%	nt	nt	nt	nt
COc1ccccc1Nc1ccnc(N2CCCC2C(=O)N(C)C)n1 (centres undefined)	nt	nt	-11%	2%	nt	nt	nt	nt
O=[S+]([O-])(Nc1ccccc1)c1ccc2c(c1)OCCN(Cc1ccncc1)C2	?	i	?	?	40µM*	35µM*	-2%[86.2 µM]	31µM*
CCN1CCN(C(=O)c2cc(C(C)(C)C)nc3c2cnn3C)CC1	nt	nt	?	-26%[172 µM]	nt	nt	nt	nt
O=C(COc1ccc(F)cc1)N1CC(Oc2cccc(-c3nc(-c4ccccc4)no3)c2)C1	-17%	?	?	?	nt	nt	nt	nt
COc1ccc(NC(=O)Cc2c[nH]c3ncc(-c4ccccc4)cc23)cn1	?	i	-27%[138 µM]	?	?	?	-1%[86.2 µM]	-20%[86.2 µM]
CN(Cc1cccc(C(F)(F)F)c1)Cc1cccc2ccccc12	nt	nt	-24%[138 µM]	?	nt	nt	nt	nt
Cc1ccc(NC(=O)CCC2CCN(S(=O)(=O)c3ccccc3C)CC2)cc1F	?	i	?	-52%	?	?	3%	?
COc1ccc(C(=O)N2CCC3(CC2)N=C(c2ccc(Br)cc2)NO3)cc1	10µM*	i	-23%	?	12µM*	14µM*	1%	9.7µM*
O=C(c1ccc(F)cc1Cl)N1CCC(Cc2nc(-c3ccccc3)no2)CC1	5.6µM*	i	?	?	5.4µM*	5.4µM*	-1%	4.3µM*
COc1ccc(-c2cn3cc(C(=O)N4CCN(C(C)=O)CC4)nc3s2)cc1	nt	nt	-14%	-9%	nt	nt	nt	nt
O=C(Nc1cccc(Cl)c1)c1nc2sccn2c1-c1ccc(F)cc1	nt	nt	-30%[138 µM]	?	nt	nt	nt	nt
CC(=O)Nc1ccc(S(=O)(=O)N[C@H]2CO[C@H]3[C@@H]2OC[C@H]3OC(=O)Nc2cccc3ccccc23)cc1	-28%	i	?	-20%	-3%	-2%	-3%	-1%
CN1CCc2c([nH]c3ccccc23)C12CCN(C(=O)C1CCC1)CC2	-1%	i	-11%	-9%	nt	nt	nt	nt
CCOC(=O)N1CCC(N(C)CC2CCN(CCc3ccc(F)cc3)CC2)CC1	1%	i	?	?	nt	nt	nt	nt
CN(C)C(=O)c1ccc(CC2CCN(C(=O)CC3CCCCC3)CC2)cc1	11µM*	i	?	35µM*	15µM*	19µM*	3%	15µM*
O=C(NCc1cccs1)c1nc2cccnc2n(Cc2ccccc2)c1=O	nt	nt	-30%	-11%	nt	nt	nt	nt
COc1ccccc1Nc1ccnc(N2CCC[C@H]2C(=O)NCCc2ccccc2F)n1	nt	nt	-19%	?	nt	nt	nt	nt
CN(Cc1cnc2ccccc2c1)C(=O)c1ccc(CCC(C)(C)O)cc1	2.5µM*	i	?	40µM*	5.4µM*	6.9µM*	3%	3.9µM*
SMILES	NPR1 antag	FLuc inh	NIH3T3 tox	HEK293 tox	Npr1 antag conf	NPR2 antag	FLuc inh counter	GloSensor cGMP
COc1ccc(C(=O)N2CCCN(c3cc(-c4ccccc4)[nH]n3)CC2)c(C)c1	11µM*	i	?	?	17µM*	19µM*	1%	17µM*
OCC1CN(c2ncccn2)CC12CCN(Cc1ccc3cc[nH]c3c1)CC2 (centres undefined)	6%	i	2%	-14%	nt	nt	nt	nt
CNC(=O)c1ccc2nc(-c3cccnc3Cl)oc2c1	nt	nt	-29%[138 µM]	-10%[172 µM]	nt	nt	nt	nt
COc1nccc(N2CCC(CC(=O)NCc3ccc(F)c(Cl)c3)CC2)n1	11µM*	i	?	?	24µM*	22µM*	3%	24µM*
COc1ccc(C(=O)N2CCC(C(=O)N3CCCC(c4nc5ccncc5[nH]4)C3)CC2)cc1 (centres undefined)	nt	nt	1%	-1%	nt	nt	nt	nt
CSCCNC(=O)c1nc2sccn2c1Br	-8%[70.6 µM]	?	?	-8%[172 µM]	nt	nt	nt	nt
CN1CC(=O)N(C2CCCNC2)Cc2c(NC3CCCCC3O)ncnc21 (centres undefined)	nt	nt	i	i	nt	nt	nt	nt
